The campaign covered roughly 370,000 compounds. About 6,800 (1.8%) were called active. This is one part of a sample in which actives are shown more often than they occur. Unmarked numbers belong to inactive results.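 How the source made its calls: active means activation above a cutoff set at the mean of all screened compounds plus 3 SD (cut at about 10% in these data); inactive means the rest.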
The molecules below were run on Nuclear hormone receptor DAF-12 (Heterodera glycines), GAL4 fusion (assay: H. glycines DAF-12 receptor agonists, primary screen, cell-based, luminescence, HEK293, GAL4 fusion, UAS-luciferase (AID 687014;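 further: 0% = DMSO wells and 100% = sodium butyrate wells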)). Settings: HEK293 GAL4-hgDAF12 UAS-luciferase reporter, agonist luminescence; at 6.8 µM; stronger effect = higher value; normalized to butyrate control.
In the case of O=C(N/N=C/c1ccsc1)c1cc(O)cc(O)c1, the activation was 2.1%.
CCC(=O)NC(=Nc1nc2ccccc2s1)NC(=O)CC was tested, and the activation was 12.5% (active).
With COC(CNC(=O)[C@H](Cc1ccccc1)NC1(C(=O)NC2CCCCC2)CCCCC1)OC the activation was 1.76%.
For Cc1ccc(S(=O)(=O)N(NC2=NS(=O)(=O)c3ccccc32)C(=O)c2ccccc2)cc1, the activation was 0.43%.
In the case of Cc1ccc(C)c(C(C)NC(=O)C2CCCO2)c1 (stereo not drawn), the activation was -0.46%.
With C=CCN1[C@@H](Cc2ccccc2)COc2cccc(N3CCSCC3)c2S1(=O)=O the activation was 3.43%.
With COc1ccc(-c2csc(Nc3ccccn3)n2)cc1 the activation was 16.9% (active).
COc1cccc(NC(=O)CN(C)C(=O)CSC(=S)N2CCCC2)c1 was tested, and the activation was 2.56%.
Work on O=C(COC(=O)c1ccco1)Nc1ccc(Cl)cn1 yielded an activation of 0.37%.
For CCCCSc1nnc(-c2ccc(C)cc2)o1, the activation was 8.59%.
Work on O=C(COCc1cc(-c2ccc3c(c2)OCO3)on1)N1CCN(c2cccc(Cl)c2)CC1 yielded an activation of 1.17%.
In the case of O=C(CP(=O)(c1ccccc1)c1ccccc1)N1CCOCC1, the activation was 1.84%.
CCOc1ccc(N2CC(C(=O)NCc3ccccn3)CC2=O)cc1 (stereo not drawn) was tested, and the activation was -1.47%.
Molecule O=C(COC(=O)c1cnc(Cl)c(Cl)c1)NCc1ccco1 has an activation of -3.41%.
Nn1c(SCC(=O)Nc2ccc(S(N)(=O)=O)cc2)nnc1-c1n[nH]c2c1CCC2 gave an activation of 0.61%.
Work on O=S(=O)(Nc1ccccc1Cl)c1cccc2nsnc12 yielded an activation of -1.42%.
In the case of C/C(=N\NC(=O)CSc1nc2ccccc2c(=O)n1-c1ccccc1C)c1cccs1, the activation was -2.57%.
In the case of O=C(NCc1ccccc1)[C@@H]1CCCN1C(=O)[C@@H](NS(=O)(=O)c1ccc(F)cc1F)C1CCCCC1, the activation was -0.9%.
Work on CCOC(=O)C1CCN(C(=O)C(C)(C)NC(=O)Nc2ccc(F)c(F)c2)CC1 yielded an activation of -0.28%.
Cc1cc2c(nc1C)CCCN2C was tested, and the activation was 0.83%.
Work on CCn1c(SCC(C)=O)nc2sc3c(c2c1=O)CCCC3 yielded an activation of -0.6%.
For CC(=O)c1ccc(N2Cc3ccccc3C2)cc1, the activation was 12.2% (active).
For COC(=O)[C@]1(C#N)CC(=O)N(CC2CCCCC2)[C@@H]1c1ccccc1, the activation was 1.35%.
In the case of CCCCCCCCN1C(=O)[C@@H](CC(=O)N2CCN(C(=O)OCC)CC2)C[C@@]2(C(=O)OC)C1=C[C@H](C1CCCC1)O[C@@H]2C, the activation was -1.38%.
CCN1C(=O)[C@@H]2[C@@H](c3ccc(-c4cccc(Cl)c4)cc3)N3CCC[C@@]3(C(=O)OC)[C@@H]2C1=O showed an activation of -0.28%.
For CC1CCN(C(=O)CCNC(=O)c2ccccc2)CC1, the activation was 2.11%.
For Cc1ccccc1Nc1nc(N)nc(CN2CCN(c3ccccn3)CC2)n1, the activation was -1.77%.
In the case of Cc1nc2ccc(S(=O)(=O)N(C)CC(=O)NC(C)c3ccccc3)cc2s1 (stereo not drawn), the activation was -1.17%.
In the case of COc1ccc(-n2c(COc3ccccc3)nnc2SCC(=O)Nc2ccc3c(c2)OCO3)cc1, the activation was -2.9%.
For O=C(Nc1cccc(-n2cnnn2)c1)c1cccnc1, the activation was 0.26%.
Work on Cc1nc2c(C(=O)NCc3cccs3)cnn2c(C)c1Cc1ccc(F)cc1 yielded an activation of -1.35%.
COc1ccc(OC)c(/C=C/C(=O)c2ccc3c(c2)OCO3)c1 showed an activation of -2.94%.
In the case of Cc1ccc(N/C=C/C(=O)c2ccccc2)cc1C, the activation was 19.8% (active).
Work on O=C(CSc1nnc(COc2ccccc2)n1-c1ccc(Cl)cc1)Nc1ccc2c(c1)OCO2 yielded an activation of -1.26%.
In the case of O=C(NCCc1ccco1)c1ccc(OCc2cn3ccccc3n2)cc1, the activation was 5.95%.
For COc1ccccc1-c1cc(C(=O)N2CCCCC2)no1, the activation was 11.7% (active).
Molecule CCOc1cc(C(=O)N2CCc3cc(OC)c(OC)cc3C2)ccc1OC(F)F has an activation of -2.99%.
In the case of Cc1cc(C)c(C#N)c(SCC(=O)Nc2ccccc2)n1, the activation was 11.8% (active).
In the case of CCN1CCC(=NNC(=O)c2ccc(C)c([N+](=O)[O-])c2)CC1, the activation was -0.03%.
O=C(COC(=O)c1cccc(Cl)c1)NC(=O)NCc1ccccc1 showed an activation of 0.55%.
COC(=O)C1=C(C)N(Cc2ccc(C(F)(F)F)cc2)C(=NCc2ccc(C(F)(F)F)cc2)NC1c1cccc(Cl)c1 (stereo not drawn) was tested, and the activation was 6.59%.
O=C(CN1CCc2cc3c(cc2C1)OCCCO3)Nc1ccccc1 was tested, and the activation was -3.88%.
COc1cccc(C(NC(C)=O)c2nc(-c3cnc4ccccc4c3)cs2)c1 (stereo not drawn) was tested, and the activation was -1%.
With Cc1nonc1C(=O)N/N=C/c1ccc(O)cc1 the activation was 10.9% (active).
For C/C(=N\NC(=S)Nc1ccc(C)cc1)c1cc2ccccc2o1, the activation was 0.54%.
In the case of O=C(O)c1ccc(N=NN2CCOCC2)cc1, the activation was 10.6% (active).
O=C(O)C1CC=CCC1C(=O)NCCc1ccccc1 (stereo not drawn) was tested, and the activation was -1.34%.
In the case of Cc1cc(N2CCN(C(=O)OC(C)(C)C)C[C@H]2C)ccc1N1CCN(Cc2ccccc2)[C@H](C)C1, the activation was -0.97%.
For CN(Cc1c(F)cccc1Cl)C(=O)CNC(=O)c1ccc2c(c1)OCO2, the activation was 7.57%.
In the case of CS(=O)(=O)N1CCc2nc(-c3ccccc3)sc2C1, the activation was 15.3% (active).
Work on Cc1ccccc1CC1(CO)CCCN(C(=O)c2cc(-c3ccccc3)no2)C1 (stereo not drawn) yielded an activation of -2.47%.
C=CCn1c(SCC(N)=O)nnc1-c1ccccc1OC was tested, and the activation was -1.84%.
With COc1ccc(OC)c(CNC(=O)Cn2nc(C)c3c(C)n(-c4ccc(C)cc4)nc3c2=O)c1 the activation was -2.32%.
CC(C)NC(=S)N1CCN(S(C)(=O)=O)CC1 was tested, and the activation was 2.81%.
OC(c1ccccc1)c1nc(-c2cnc3ccccc3c2)cs1 (stereo not drawn) was tested, and the activation was 22.6% (active).
COc1ccc(Nc2nc(-c3ccccc3)cs2)cc1 was tested, and the activation was 22.4% (active).
With O=C(Nc1cccc(O)c1)c1ccc(C(=O)c2ccccc2)o1 the activation was 15.9% (active).
Work on O=C(CN1CCSCC1)N/N=C/c1ccc(Cl)cc1 yielded an activation of -0.9%.
